KB-3-1 cytotox: KB-3-1 parental cell cytotoxicity; KB-3-1 viability, CellTiter-Glo ATP luminescence, 72 h; Potency, µM (series often up to 46.1 µM), most hits filed as cytotoxic; 400,000 tested, 1.4% active; AID 1347075; further: on the % scale 0 is the no-effect control and ±100 the full control effect; nearly all actives have a fitted effect of over 60% in size
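Cytotoxicity in the drug-sensitive parental line KB-3-1 was scored as loss of CellTiter-Glo luminescence following 72 h incubation with compound. Values come from curve fitting of normalized concentration-response data.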
12-LOX inh: inhibitors of human 12S-lipoxygenase ALOX12 | P18054 | purified 12hLO, xylenol orange hydroperoxide absorbance | Potency, µM (top dose mostly 108 µM), for the others: at the highest dose activity change, negative = inhibition, usual class: inhibitors | 580,000 tested, 1.1% active | AID 1671190; further: on the % scale 0 is the no-effect control and ±100 the full control effect
Target sequence (P18054 whole entry, looked up): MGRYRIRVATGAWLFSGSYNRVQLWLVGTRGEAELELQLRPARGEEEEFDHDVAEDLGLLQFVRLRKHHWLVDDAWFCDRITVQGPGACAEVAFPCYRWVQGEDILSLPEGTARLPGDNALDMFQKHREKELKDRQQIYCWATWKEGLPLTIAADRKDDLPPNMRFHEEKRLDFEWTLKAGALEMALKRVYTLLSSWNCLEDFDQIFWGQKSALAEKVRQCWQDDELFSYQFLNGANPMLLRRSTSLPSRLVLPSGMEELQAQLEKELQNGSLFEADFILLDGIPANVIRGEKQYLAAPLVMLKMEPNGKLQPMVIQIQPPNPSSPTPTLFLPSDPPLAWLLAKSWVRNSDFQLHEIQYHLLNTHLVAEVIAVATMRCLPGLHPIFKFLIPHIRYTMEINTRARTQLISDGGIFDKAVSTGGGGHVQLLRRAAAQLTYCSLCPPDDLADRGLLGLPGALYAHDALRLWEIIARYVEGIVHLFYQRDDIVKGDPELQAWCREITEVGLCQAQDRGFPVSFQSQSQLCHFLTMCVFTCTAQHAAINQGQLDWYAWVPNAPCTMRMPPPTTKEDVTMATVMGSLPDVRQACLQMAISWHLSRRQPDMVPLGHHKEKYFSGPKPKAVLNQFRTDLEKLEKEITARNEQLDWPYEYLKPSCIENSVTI
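Purified human 12hLO (150 nM final) in 25 mM Hepes, 0.01% Triton X-100, pH 7.0 was preincubated 15 min at room temperature with compound. Then 40 uM arachidonic acid was added, 30 min. Hydroperoxide was read by Fe-XO absorbance ratio 573/405 nm.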
KB-V1 MDR tox: kills drug-selected multidrug resistant KB-V1 cells; 400,000 tested, 3.4% active; KB-V1 MDR cells viability, CellTiter-Glo, 72 h; Potency, µM (doses to about 46.1 µM), actives largely listed as cytotoxic; further: on the % scale 0 is the no-effect control and ±100 the full control effect; nearly all actives have a fitted effect of over 60% in size
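Potencies derive from concentration-effect curves fitted to normalized luminescence (CellTiter-Glo) of KB-V1 cells treated for 72 h at 37 degrees C in phenol-red-free DMEM containing 10% FBS.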
PINK1 modulator: changes PINK1 expression. PINK1 immunofluorescence, high-content cytometry, 24 h. Potency, µM (highest dose often 76.6 µM), for inactives: top-dose activation (PINK1 increase), most hits filed as activators. 410,000 tested, 0.2% active. AID 624263; active means well fitted activation curve with a large enough effect; inconclusive means small, poorly fitted or top-dose-only effect; cell line not stated here; further: % of control where 0% means no effect; nearly all actives have a fitted effect of over 65% in size
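Stable cell line, 250 cells/well, 12 h attachment; compounds pinned at 5 concentrations, 24 h; CCCP control. Fixed with nuclear dye, primary antibodies 12 h at 10 degrees C, secondary plus cell stain; laser-scanning cytometer read.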
SW480 rerep: inducers of DNA re-replication in SW480 colon cancer cells. SW480 DNA re-replication, Hoechst DNA content imaging, 48 h. Potency, µM (titrated, usually from 46.1 µM), inactives show at the highest dose re-replication activation, most hits filed as activators. 340,000 tested, 1.8% active. AID 624297; further: % of control where 0% means no effect; nearly all actives have a fitted effect of over 55% in size
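Compounds, transferred as 23 nL by pin tool, were incubated with cells for 48 hr; DNA content per nucleus was then quantified by Hoechst staining and fluorescence plate imaging.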
MCF10A rereplic: inducers of DNA re-replication in MCF 10A breast cells | AID 624296 | Potency, µM (highest dose often 46.1 µM), for inactives: top-dose activity, positive = re-replication, most hits filed as activators | MCF 10A DNA re-replication, Hoechst nuclear intensity, 48 h | 350,000 tested, 2.9% active; further: % of control where 0% means no effect; nearly all actives have a fitted effect of over 50% in size
* = called active by the depositor; i = inactive; ? = inconclusive; / = no result given; [ ] = remark or other dose. The list is not random: actives were taken first. Their share in the collection is about 5.8%. Unless noted, the call rests on the fitted dose curve; in most records, active means well fitted curve in the direction sought with a large enough effect; inconclusive means small, poorly fitted or top-dose-only effect, or another doubt; inactive means no such curve, though single readings can be large; an effect the other way counts as inactive or inconclusive. Potency means the concentration at half of the fitted maximal effect.

SMILES	KB-3-1 cytotox	12-LOX inh	KB-V1 MDR tox	PINK1 modulator	SW480 rerep	MCF10A rereplic
COc1ccc(C(CC(=O)Nc2ccc(F)c(Cl)c2)N2Cc3ccccc3C2=O)cc1OC (centres undefined)	i	-30%	18µM*	-4%	/	/
CCN1CCN(c2ncc3c(n2)CCN(Cc2ccc(Br)s2)C3)CC1	?	?	i	6%	/	/
CCc1ccc(Nc2nc(N3CCOCC3)nc(N3CCOCC3)n2)cc1	?	?	i	-1%	8.2µM*	19%
COc1ccc(C(=O)NC(=S)Nc2ccccc2N2CCOCC2)cc1Br	i	16µM*	16µM*	-2%	-1%	?
CCOC(=O)C1=C(C)NC(C)=C(C(=O)OCC)C1c1ccccc1C=CC(=O)OC(C)(C)C	/	/	/	/	30µM*	?
S=C(Nc1ccccc1)Nc1nc2ccccc2n1CCOc1ccccc1	i	?	15µM*	-43%[38.3 µM]	?	?
CC1=CC(=NOS(=O)(=O)c2ccc(C)cc2)CC(C)(C)C1	i	?	i	1%	/	/
O=c1c(-c2nnc(SCc3ccc(Cl)cc3Cl)o2)cccn1Cc1ccccc1	?	?	2.9µM*	-3%	0%	7%
Cc1cc(-c2ccc(C(C)C)c(S(=O)(=O)N3CCN(c4ccccn4)CC3)c2)on1	?	12%	?	5%	?	4.1µM*
CN(C)S(=O)(=O)c1cccc(-c2nn(-c3ccccc3)cc2/C=C2\SC(=S)NC2=O)c1	?	?	?	?	-2%	?
Fc1ccc(CSc2ncnc3scc(-c4ccccc4)c23)cc1	i	2%	15µM*	1%	0%	22%
CCOP(=O)(OCC)c1nc(-c2cccc3ccccc23)oc1NC	/	-19%	/	/	/	/
CCOc1ccc(CCNC(=O)C2CCN(S(=O)(=O)N3CCC(C)CC3)CC2)cc1OCC	i	7%	2.6µM*	5%	10%	5%
O=C(NCC(F)(F)F)C1CN(c2ccccc2)C(=O)N1 (centres undefined)	/	-7%[176 µM]	/	/	/	/
Cc1nnc(SCc2nc3ccccc3o2)n1-c1ccccc1	/	14%	/	/	/	/
NC(=O)Cn1cnc2c(oc3nc(C4CCCCC4)c4c(c32)CCC4)c1=O	/	-7%	/	/	/	/
Cc1ccc(NC(=O)Nc2ccc(F)c(Cl)c2)cc1	i	8%	i	4%	-3%	1%
CC1(C)CC(C)(c2ccc(O)cc2O)N(c2ccc3ccccc3c2)C(=S)N1 (centres undefined)	i	18µM*	i	-3%	-3%	2%
Cc1nc2cc(OC3(C)CCN(Cc4ccc(OC(F)(F)F)cc4)C3)ccc2s1 (centres undefined)	i	?	i	45µM*	/	/
O=C1OC(Nc2nc3ccccc3s2)c2ccccc21 (centres undefined)	i	-7%	i	3%	7%[9.22 µM]	2%
CCc1nnc(NC(=O)C2Cc3ccccc3CN2S(=O)(=O)CC)s1 (centres undefined)	i	1%	i	0%	1%	4%
CN1C(=O)/C(=C\c2ccc(N(C)C)cc2)OC1=S	i	-37%	i	32µM*	?	28%
Cc1cccc(N2CCC(N3CCN(C4CCCCC4)C(CCO)C3)CC2)c1C (centres undefined)	i	-10%	i	4%	-7%	16µM*
COc1cc(OC)cc(C(=O)NC(C(=O)Nc2ccc3c(c2)OCCO3)C(C)C)c1 (centres undefined)	i	7%	i	0%	-10%	10%
CC1(c2ccc(C#N)cc2)NC(=O)N(Cc2coc(-c3cccs3)n2)C1=O (centres undefined)	/	-4%	/	/	/	/
SMILES	KB-3-1 cytotox	12-LOX inh	KB-V1 MDR tox	PINK1 modulator	SW480 rerep	MCF10A rereplic
CS(=O)(=O)Nc1cccc(NC(=O)C2Cc3c(-c4cccc(F)c4)ccnc3O2)c1 (centres undefined)	6.5µM*	-13%	?	0%	/	/
Cc1ccc(CN(C)C(=O)c2cc(S(=O)(=O)Nc3ccc(C)cc3)ccc2C)cc1	/	1%	/	/	/	/
OC(c1ccccc1)(c1ccccc1)C1CCN(C(=S)NC2CCCC2)CC1	i	?	i	-1%	0%	-11%
COc1ccc(/C=N\NC(=O)c2ccc(-c3ccccc3)cc2)c(OC)c1OC	i	0%	i	4%	15%	-3%
CCCC(=O)N1CCN(Cc2nc3cc([N+](=O)[O-])ccc3n2C)CC1	i	8%	i	-1%	7.3µM*	6%
COc1ccc(C2Cn3nnc(C(=O)N4CCN(C(=O)c5ccc(F)cc5)CC4)c3CO2)cc1 (centres undefined)	/	-4%	/	/	/	/
CC(C)CNC(=O)CN(C1CCCCC1)S(C)(=O)=O	i	14%	i	-1%[38.3 µM]	6.5µM*	?
Cc1ccc2c(c1)C(=O)C(=O)N2Cc1ccccc1	?	-28%	i	8%	?	?
COc1cc(OC)cc(-c2cc3ncccc3cn2)c1	i	32µM*	i	1%	0%	17%
COc1ccc(Nc2nnc(SCC(=O)NC(=O)Nc3ccc4c(c3)OCCO4)s2)cc1	i	-16%	i	1%	10µM*	13µM*
Cc1ccccc1OCCN(C)Cc1cc(=O)oc2c(C)c(O)ccc12	/	-24%	/	/	/	/
Clc1ccc(-n2ncc3c(NCC4CCCO4)ncnc32)cc1 (centres undefined)	23µM*	23%[57.4 µM]	12µM*	6%	18µM*	?
CC(C)c1noc(CN2CCN(CCOc3ccc(Cl)cc3)CC2)n1	/	-20%	/	/	/	/
COc1ccc(-c2nc(-n3c(C)c(C(C)=O)c(C(C)=O)c3C)sc2C)cc1OC	i	-15%	15µM*	-2%[38.3 µM]	-7%	?
S=c1[nH]nc(-c2ccccc2)n1/N=C/c1cccc(Cl)c1	i	-21%	i	2%	-5%	-1%
CCOc1ccc(C2(c3cccc(F)c3)CCCCC2)cc1	/	18%	/	/	/	/
CCOc1ccc2nc(NC(=O)c3nn(Cc4ccccc4)c(=O)c4ccccc34)sc2c1	/	9%	/	/	/	/
O=C(Nc1cccc(NC(=O)c2ccc(-c3ccc(Br)cc3)o2)c1)c1ccccc1	i	2%	i	9%	?	?
CC1(OC(=O)C2CCCC2)C(=O)C=C2C=C3CCCCN3C=C2C1=O (centres undefined)	i	/	i	3%	-31%	15%

Bioassay records deposited in PubChem BioAssay by National Center for Advancing Translational Sciences (NCATS).
